The sample as a whole holds a higher share of hits than the screen did.
Shiga toxin inh: A qHTS for Small Molecule Inhibitors of Shiga Toxin. Vero cells, Shiga toxin protein synthesis inhibition reporter. inhibition, % at 38.7 µM. 290,000 compounds, 9.2% hits. AID 2315, 2010; in the data active means inhibition mostly above about 28%, no sharp cut-off; inactive means mostly below about 43%
Tb PYK inh: qHTS of Trypanosoma Brucei Inhibitors | 410,000 compounds, 0.12% hits | pyruvate kinase (Trypanosoma brucei), Q57TT1 | Potency, µM (highest dose often 76.8 µM), hits mostly inhibitors | TbPYK enzyme, Kinase-Glo Plus ATP luminescence, 45 min; further: nearly all actives have a fitted effect of over 50% in size
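In this concentration-response screen, enzyme-free wells defined baseline while DMSO plates tracked drift. Each reaction combined TbPYK, substrate, compound and 130 uM ADP for 45 min at room temperature. Kinase-Glo Plus luminescence gave the signal.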
Sm TGR block: qHTS Assay for the Inhibitors of Schistosoma Mansoni Peroxiredoxins. Schistosoma mansoni thioredoxin glutathione reductase (TGR), Q962Y6. purified TGR, DTNB reduction, TNB absorbance 405 nm. Potency, µM (highest dose often 114 µM), most hits filed as inhibitors. 360,000 compounds, 3% hits; further: nearly all actives have a fitted effect of over 60% in size
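Kinetic colorimetric format: TGR-catalysed, NADPH-driven DTNB reduction monitored via TNB absorbance. Enzyme dispensed at 20 nM; compound exposure 15 min at room temperature before reaction start.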
LmPK inhibitor: qHTS Assay for Inhibitors of Leishmania Mexicana Pyruvate Kinase (LmPK). Q27686. purified LmPK, Kinase-Glo ATP luminescence, 1 h. Potency, µM (highest dose often 57.5 µM), usual class: inhibitors. 290,000 compounds, 0.37% hits
Target sequence (Q27686 whole entry, looked up): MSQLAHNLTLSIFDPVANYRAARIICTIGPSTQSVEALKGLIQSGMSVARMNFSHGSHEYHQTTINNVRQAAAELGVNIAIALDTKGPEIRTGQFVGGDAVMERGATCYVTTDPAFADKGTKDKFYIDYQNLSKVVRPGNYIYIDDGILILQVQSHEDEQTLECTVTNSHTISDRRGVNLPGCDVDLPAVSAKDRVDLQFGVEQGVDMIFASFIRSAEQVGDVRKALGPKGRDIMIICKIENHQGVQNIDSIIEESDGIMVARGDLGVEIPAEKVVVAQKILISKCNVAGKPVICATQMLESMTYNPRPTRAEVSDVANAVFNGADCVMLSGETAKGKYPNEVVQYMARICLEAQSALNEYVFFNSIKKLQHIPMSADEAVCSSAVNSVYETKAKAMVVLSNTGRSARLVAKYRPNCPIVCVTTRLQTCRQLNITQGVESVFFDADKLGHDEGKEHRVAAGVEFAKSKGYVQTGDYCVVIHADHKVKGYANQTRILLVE
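Screened at intermediate enzyme activity to detect both inhibitors and activators: LmPK at 0.1 nM, with a 0.5 nM enzyme column as activation reference. PEP 0.5 mM, ADP 0.1 mM; ATP detected by luminescence after 1 h.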
CHX counter: Cycloheximide Counterscreen for Small Molecule Inhibitors of Shiga Toxin. cell reporter, cycloheximide protein synthesis inhibition counterscreen. max response, %. 300,000 compounds, 12% hits. AID 2314, 2010; in the data active means max response mostly above about 13%, no sharp cut-off; inactive means mostly below about 14%; further: read at 38.3 µM for the half of the compounds with a filed dose
Giardia FBPA inh: qHTS Assay for Inhibitors of Fructose-1,6-bisphosphate Aldolase from Giardia Lamblia. Potency, µM (top dose mostly 59.6 µM), hits mostly inhibitors. AID 2451, 2010. purified Giardia FBPA. 290,000 compounds, 0.71% hits; further: nearly all actives have a fitted effect of over 55% in size
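Giardia FBPA (40 nM reagent) was preincubated 10 min at RT with compound (up to 57.5 uM final), then substrate plus GAPDH/TPI/NAD/arsenate coupling system with diaphorase/resazurin was added; resorufin fluorescence (525/598 nm) was read after 20 min.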
Numbers stand for hits; - = inactive; ? = inconclusive; . = no result given; ! = not active in a repeat; [ ] = remark or other dose. Unless noted, the call rests on the fitted dose curve; in most records, active means well fitted curve in the direction sought with a large enough effect; inconclusive means small, poorly fitted or top-dose-only effect, or another doubt; inactive means no such curve, though single readings can be large; an effect the other way counts as inactive or inconclusive.

SMILES | Shiga toxin inh | Tb PYK inh | Sm TGR block | LmPK inhibitor | CHX counter | Giardia FBPA inh
Cc1ccc(-n2c(COc3cccc(C)c3)n[nH]c2=S)cc1 | - | 15.8µM | - | ? | - | -
O=C(O)c1ccc(Cl)c(NC(=S)NC(=O)c2ccccc2[N+](=O)[O-])c1 | - | - | - | - | - | -
CCN1CCN(c2ccc([N+](=O)[O-])cc2C=C2C(=O)NC(=O)NC2=O)CC1 | - | 22.4µM | 12.6µM | - | - | -
O=C(Nc1ccc2c(c1)nc1n2CCN(C2CCCCC2)C1)c1ccco1 | - | - | ? | - | - | -
CCOC(=O)Cn1nc(C)c(NC(=O)COc2ccc(Cl)cc2C)c1C | . | - | - | . | . | .
COCCCNC(=O)CS(=O)(=O)Cc1nc(-c2cccc(OC)c2)oc1C | - | - | ? | - | - | -
CC(=O)N1CCN(c2ccc(NC(=O)c3ccc4c(c3)OCCO4)cc2Cl)CC1 | - | - | - | - | 27.8 | ?
O=C1OCC(CO)(CO)N=C1NNc1ccccc1[N+](=O)[O-] | 57.8 | - | - | - | 42.8 | -
O=C(NCc1ccc(Cl)cc1)c1cc2ccccc2o1 | . | - | - | . | . | .
C/C(=N/NC(=O)c1cccc(Br)c1)C1CC2CCC1C2 (configuration not stated) | - | - | - | - | 47.4 | .
Cc1cc(Oc2ccccc2)nc(-c2ccccc2)n1 | - | - | - | - | 27 | .
C/C(Cn1nnc2ccccc21)=N/OC(=O)c1c(F)cccc1F | - | - | - | - | - | -
O=C(Nc1ccc(N2CCN(C(=O)c3ccccc3)CC2)cc1)c1ccc2c(c1)OCCO2 | 61.7 | - | - | - | 55.3 | .
CN1CCN(CCCNC(=O)c2ccc(NC(=O)C3=CSCCO3)cc2)CC1 | - | - | - | - | - | .
COc1cccc(C2=NC(C)(C)NC(c3ccccc3O)C2)c1 (configuration not stated) | 56 | - | - | - | 34 | -
Cn1c(CNc2ccc(O)cc2)nc2ccccc21 | 75.3 | - | ? | - | 19.4 | ?
CCOC(=O)C1=CN(Cc2ccco2)S(=O)(=O)N(C)C1c1ccc2ccccc2c1 (configuration not stated) | . | - | . | . | . | .
COc1ccc2oc(=O)c(/C(C)=N/Nc3ccccc3)cc2c1 | - | - | 44.7µM | -[11.5 µM] | - | -
CCn1c(COc2cccc(C)c2)nc2ccccc21 | - | - | - | - | 21 | -
CC(C)C[C@H](NC(=O)[C@H](Cc1c[nH]c2ccccc12)NC(=O)[C@H](CCCCN)NC(=O)CNC(=O)[C@H](CC(C)C)NC(=O)[C@H](CO)NC(=O)[C@@H](N)Cc1cnc[nH]1)C(=O)NCC(=O)N[C@@H](Cc1cnc[nH]1)C(=O)N1CCC[C@H]1C(=O)N[C@@H](CC(=O)O)C(=O)N[C@@H](CCCCN)C(=O)N[C@@H](Cc1ccccc1)C(=O)O | - | . | . | . | - | -
CCc1c(C)sc(NC(=O)CN2CCN(C(=O)c3ccco3)CC2)c1C(=O)OC | - | - | ? | - | 16 | .
COc1ccc(-c2n[nH]c(=S)n2Cc2ccco2)cc1 | - | ? | ? | ? | - | -
CCN(CC)S(=O)(=O)c1nnc(NC(=O)c2ccco2)s1 | - | - | - | - | - | -
CO/N=C(/C(=O)NC1C(=O)N2C(C(=O)O)=C(CSc3nc(=O)c(O)nn3C)CSC12)c1csc(N)n1 (configuration not stated) | . | - | . | . | . | ?
C=CCN(c1ccc(C(=O)NCCc2ccccc2)cc1)S(C)(=O)=O | - | - | - | - | 40.3 | -
SMILES | Shiga toxin inh | Tb PYK inh | Sm TGR block | LmPK inhibitor | CHX counter | Giardia FBPA inh
COC(=O)c1sccc1NC(=O)CC1C(=O)NCCN1C(=O)c1ccccc1 (configuration not stated) | - | - | - | - | 13 | -
CCc1ccc2oc(C(=O)N(Cc3ccc(N(C)C)cc3)Cc3ccco3)c(C)c2c1 | . | - | - | . | . | .
C#CCCCO/N=C1/C[C@@H](O)[C@@H](O)[C@@H]2[C@@H]3C(=O)N(Cc4ccc5c(c4)OCO5)C(=O)[C@H]3CC[C@@H]12 | . | . | . | . | . | -[12.9 µM]
CC(=O)Nc1ccc(C(=O)NCCc2ccccc2)cc1 | 61.5 | - | 5.01µM | - | 59.6 | -
CCOC(=O)C1CCN(C(=O)c2ccc(S(=O)(=O)Nc3ccccc3OC)cc2)CC1 | . | - | - | . | . | .
Cc1nnsc1C(=O)NNc1ccc(C(C)C)cc1 | 59 | - | ? | - | 40 | -
CN(C(=O)Cn1c(=O)n(CCC(=O)NCc2ccc3c(c2)OCO3)c(=O)c2sccc21)c1ccccc1 | . | - | - | . | . | .
CC(C)CN(c1ccccc1)S(=O)(=O)c1nnc(NC(=O)c2ccco2)s1 | - | - | 35.5µM! | - | - | -
Cc1cc(F)ccc1NC(=O)CCS(=O)(=O)c1cc2c(cc1C)NC(=O)CO2 | . | - | - | . | . | .
[N-]=C=C1C(=S)NC(=O)[C@H]([n+]2ccccc2)[C@H]1c1ccc(Cl)cc1 | - | ? | - | - | - | -
COC(=O)c1cc(Cl)c(NC(=O)c2ccc(C(C)(C)C)cc2)cc1OC | 44 | - | - | - | 26 | -
COc1cccc(-c2nc(CS(=O)(=O)CC(=O)NC3CCCCC3C)c(C)o2)c1 (configuration not stated) | - | - | 39.8µM | - | - | -
CC(C)c1ccc(/C=C(\NC(=O)c2ccccc2)C(=O)NCCCn2ccnc2)cc1 | - | - | - | - | - | .
COc1ccc(C(=O)NC(=S)NCc2cccnc2)cc1Br | - | - | - | - | - | -
COc1ccc(NC(=O)c2cc3c(-c4ccc(OC)c(OC)c4)nn(C)c3s2)cc1OC | 100.0 | - | - | - | 51.3 | -
COc1cc(CNC(=O)c2ccc3oc(C(C)C)nc3c2)cc(OC)c1 | - | - | - | - | 14 | -
COc1cccc(/C=C2\CCc3ccccc3C2=O)c1 | 60 | ? | - | 16µM | 44 | -
C=CCN1CCc2nc(N)sc2CC1 | - | - | - | - | - | -
CS(=O)(=O)c1ccc(Cl)c(NC(=O)CCl)c1 | - | - | 6.3µM | - | - | -
CCCc1nc2oc3ccccc3c(=O)c2c(=O)n1-c1ccccc1 | 55.1 | - | - | - | 33.2 | -
COc1ccc(NC(=O)N2CCN(S(=O)(=O)c3ccc4c(ccn4C)c3)CC2)cc1OC | . | - | - | . | . | .
Cc1c(O)c(CN2CCCC2)cc2c3c(c(=O)oc12)CCC3 | - | - | ? | - | - | -
C=CCn1c(C)cc(C(=O)COC(=O)c2cncc(Br)c2)c1C | . | - | ? | . | . | .
CCc1nc2oc3ccccc3c(=O)c2c(=O)n1-c1ccc(C)cc1 | 63.6 | - | - | - | 41.0 | -
Cc1n[nH]c(=O)n1-c1ccc(OCc2ccccc2)cc1 | 91.9 | - | - | - | 53.4 | -
SMILES | Shiga toxin inh | Tb PYK inh | Sm TGR block | LmPK inhibitor | CHX counter | Giardia FBPA inh
Cc1ccnc(NS(=O)(=O)c2ccc(NC(=O)C(C)(C)Oc3ccc(Cl)cc3)cc2)n1 | . | - | - | . | . | .
O=C(CN1C(=O)c2cccnc2Oc2ccc(Cl)cc21)Nc1cccc(C(F)(F)F)c1 | . | -[15.4 µM] | - | . | . | .
C[C@H](CO)N1C[C@H](C)[C@@H](CN(C)Cc2ccc(Cl)c(Cl)c2)Oc2ccc(NC(=O)Cn3cnnn3)cc2C1=O | . | - | . | . | . | .
Cc1ccc2c(CN3CCCCC3)cc(=O)oc2c1C | - | - | - | - | 36.1 | -
S=C(NCc1ccccc1)Nc1cccc2cnccc12 | - | - | ? | - | - | -
Cc1cccc(NC2=NCCCS2)c1 | - | - | - | - | - | -
O=C(NCc1ccc2c(c1)OCO2)c1ccc2c(c1)N(Cc1cccc(Cl)c1)C(=O)c1ccccc1S2=O (configuration not stated) | . | - | - | . | . | .

Bioassay records as filed in PubChem.
